Measurements reported in PubChem BioAssay (NCATS).
Inconclusive results are not listed. Activity calls are given as the source filed them. Calls follow the shape of the dose curve; as a rule, active = well fitted curve in the direction sought with a large enough effect; inconclusive = small, poorly fitted or top-dose-only effect, or another doubt; inactive = no such curve, though single readings can be large; an effect the other way counts as inactive or inconclusive.

Legend:
HEK293 = assay: Cytotoxic Profiling of Annotated Libraries Using Quantitative High-Throughput Screening (AID 1296008); details: Five cell lines viability, CellTiter-Glo ATP luminescence, 48-72 h; max response: hits give low values; also: nearly all actives have a fitted effect of over 60% in size
How it was run: (§1)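 Compounds were pin-transferred onto cells and incubated 48 or 72 hr at 37 degree Celsius, 95% humidity. CellTiter-Glo was added, plates sat 10 min at room temperature, then ATP-coupled luminescence was imaged as the viability read-out.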

HaCat = assay: as above; details: Five cell lines viability, CellTiter-Glo ATP luminescence, 48-72 h; max response: hits give low values
How it was run: as §1

KB-3-1 = assay: as above; details: Five cell lines viability, CellTiter-Glo ATP luminescence, 48-72 h; max response: hits give low values
How it was run: as §1

NIH3T3 = assay: as above; details: Five cell lines viability, CellTiter-Glo ATP luminescence, 48-72 h; max response: hits give low values
How it was run: as §1

C33A = assay: Primary qHTS to identify gynecologic anti-cancer compounds using libraries of approved drugs and bioactive compounds (AID 1345084); details: Gynecologic cancer cell panel viability, ATPlite luminescence, 48 h; series mostly up to 57.5 µM; also: nearly all actives have a fitted effect of over 55% in size
How it was run: (§2)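 Cytotoxicity screen measuring ATP content by luciferase luminescence. Each compound is applied at five concentrations for 48 h at 37 C with 5% CO2.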

CAOV3 = assay: as above; details: Gynecologic cancer cell panel viability, ATPlite luminescence, 48 h; series mostly up to 57.5 µM
How it was run: as §2

CASKI = assay: as above; details: Gynecologic cancer cell panel viability, ATPlite luminescence, 48 h; series mostly up to 57.5 µM
How it was run: as §2

Es-2 = assay: as above; details: Gynecologic cancer cell panel viability, ATPlite luminescence, 48 h; series mostly up to 57.5 µM
How it was run: as §2

HeLa = assay: as above; details: Gynecologic cancer cell panel viability, ATPlite luminescence, 48 h; series mostly up to 57.5 µM
How it was run: as §2

Hek293T = assay: as above; details: Gynecologic cancer cell panel viability, ATPlite luminescence, 48 h, control line for the selectivity index; series mostly up to 57.5 µM
How it was run: as §2

JEG-3 = assay: as above; details: Gynecologic cancer cell panel viability, ATPlite luminescence, 48 h; series mostly up to 57.5 µM
How it was run: as §2
% is scaled to controls: 0 for no effect and ±100 for the full control effect; potency is read from the fitted curve at half-maximal effect.

CC(=O)/C=C/[C@H]1[C@](C)(O)[C@@H](O)[C@H](OC(C)=O)C2C(C)(C)CCC[C@@]21C (stereo partly drawn)
inactive: max response (HEK293) -3.84% | max response (HaCat) -21.7% | outcome (KB-3-1) | max response (NIH3T3) -10.6% | Potency (C33A) | Potency (CAOV3) | Potency (CASKI) | Potency (Es-2) | Potency (HeLa) | Potency (Hek293T) | Potency (JEG-3)

CC(C)(C)c1ccc(S(=O)(=O)Nc2ccc(Cl)cc2C(=O)c2cc[n+]([O-])cc2)cc1
inactive: max response (HEK293) -2.23% | max response (HaCat) -10.2% | outcome (KB-3-1) | max response (NIH3T3) -1.11% | Potency (C33A) | Potency (CAOV3) | Potency (CASKI) | Potency (Es-2) | Potency (HeLa) | Potency (Hek293T) | Potency (JEG-3)

CC1(C)CCCC2(C)C1C(O)C=C(CO)C2(O)CO (stereo not drawn)
inactive: max response (HEK293) -0.916% | max response (HaCat) -4.77% | outcome (KB-3-1) | max response (NIH3T3) -1.11% | Potency (C33A) | Potency (CAOV3) | Potency (CASKI) | Potency (Es-2) | Potency (HeLa) | Potency (Hek293T) | Potency (JEG-3)

OCCc1ccc(O[C@@H]2O[C@H](CO)[C@@H](O)[C@H](O)[C@H]2O)cc1
inactive: max response (HEK293) 0.276% | max response (HaCat) -3.11% | max response (KB-3-1) -1.98% | max response (NIH3T3) 2.39% | Potency (C33A) | Potency (CAOV3) | Potency (CASKI) | Potency (Es-2) | Potency (HeLa) | Potency (Hek293T) | Potency (JEG-3)

C=C1C[C@]23C[C@H]1[C@@H](O)C[C@H]2[C@@]12C=C[C@H](O)[C@@](C)(C(=O)O1)[C@H]2[C@@H]3C(=O)O
inactive: max response (HEK293) -1.36% | max response (HaCat) -32.5% | max response (KB-3-1) -2.31% | max response (NIH3T3) 0.227% | Potency (C33A) | Potency (CAOV3) | Potency (CASKI) | Potency (Es-2) | Potency (HeLa) | Potency (Hek293T) | Potency (JEG-3)

CC(=O)OC1C(c2ccccc2)CCC(c2ccccc2)C1OC(C)=O (stereo not drawn)
inactive: max response (HEK293) -10.8% | max response (HaCat) 3.27% | max response (KB-3-1) 7.87% | max response (NIH3T3) 0.126% | Potency (C33A) | Potency (CAOV3) | Potency (CASKI) | Potency (Es-2) | Potency (HeLa) | Potency (Hek293T) | Potency (JEG-3)

C[C@@H]1C(=O)O[C@H]2C[C@]34[C@H]5C[C@@H](C(C)(C)C)[C@]36[C@@H](OC(=O)[C@H]6O)O[C@]4(C(=O)O5)[C@]21O
inactive: max response (HEK293) -44.8% | max response (HaCat) 3.22% | max response (KB-3-1) -3.28% | max response (NIH3T3) 3.92% | Potency (C33A) | Potency (CAOV3) | Potency (CASKI) | Potency (Es-2) | Potency (HeLa) | Potency (Hek293T) | Potency (JEG-3)

COC(=O)CCC(=O)OC[C@]1(C)CCC[C@@]2(C)C3CC[C@]4(C)C=CC3(CCC12)C4 (stereo partly drawn)
inactive: max response (HEK293) -2.92% | max response (HaCat) 1.33% | max response (KB-3-1) 2.37% | max response (NIH3T3) -0.0416% | Potency (C33A) | Potency (CAOV3) | Potency (CASKI) | Potency (Es-2) | Potency (HeLa) | Potency (Hek293T) | Potency (JEG-3)

CC(C)C(N)C(=O)OCCOCn1cnc2c(=O)[nH]c(N)nc21 (stereo not drawn)
inactive: max response (HEK293) 1.16% | max response (HaCat) -13.5% | max response (KB-3-1) -4.91% | max response (NIH3T3) 1.39% | Potency (C33A) | Potency (CAOV3) | Potency (CASKI) | Potency (Es-2) | Potency (HeLa) | Potency (Hek293T) | Potency (JEG-3)

CC12CCC3c4ccc(O)cc4CCC3C1CC(OC1OC(C(=O)O)C(O)C(O)C1O)C2O (stereo not drawn)
inactive: max response (HEK293) 4.04% | max response (HaCat) -15% | outcome (KB-3-1) | max response (NIH3T3) 4.17% | Potency (C33A) | Potency (CAOV3) | Potency (CASKI) | Potency (Es-2) | Potency (HeLa) | Potency (Hek293T) | Potency (JEG-3)

CC/C=C/CC1=C(CCCCC(CCC(=O)O)OC(C)=O)CCC1=O (stereo not drawn)
inactive: max response (HEK293) -16.2% | max response (HaCat) -33.4% | max response (KB-3-1) -6.15% | max response (NIH3T3) -0.117% | Potency (C33A) | Potency (CAOV3) | Potency (CASKI) | Potency (Es-2) | Potency (HeLa) | Potency (Hek293T) | Potency (JEG-3)

C[C@@H]1O[C@@H](O[C@H]2[C@H](OC(=O)[C@]34CCC(C)(C)C[C@H]3C3=CCC5[C@@]6(C)CC[C@H](O[C@@H]7O[C@H](C(=O)O)[C@@H](O)[C@H](O)[C@H]7O[C@@H]7O[C@H](CO)[C@H](O)[C@H](O)[C@H]7O)[C@@](C)(C=O)C6CC[C@@]5(C)[C@]3(C)C[C@H]4O)O[C@H](C)[C@H](O[C@@H]3O[C@H](C)[C@H](O)[C@H](O)[C@H]3O)[C@@H]2O)[C@H](O)[C@H](O)[C@H]1O[C@@H]1OC[C@@H](O)[C@H](O[C@@H]2O[C@H](CO)[C@@H](O)[C@H](O)[C@H]2O)[C@H]1O (stereo partly drawn)
inactive: max response (HEK293) -75.9% | max response (HaCat) -0.834% | max response (KB-3-1) 9.53% | max response (NIH3T3) 3.95% | activity change, negative = cytotoxicity (C33A) 29.4% [at 6.55 µM] | activity change, negative = cytotoxicity (CAOV3) 2.56% [at 6.55 µM] | activity change, negative = cytotoxicity (CASKI) 4.26% [at 6.55 µM] | activity change, negative = cytotoxicity (Es-2) 0.809% [at 6.55 µM] | activity change, negative = cytotoxicity (HeLa) 3.75% [at 6.55 µM] | activity change, negative = cytotoxicity (Hek293T) 8.68% [at 6.55 µM] | activity change, negative = cytotoxicity (JEG-3) -1.59% [at 6.55 µM]

COc1c/c(=C2\C=c3ccccc3=N2)[nH]/c1=C\c1[nH]c(C)cc1C
active: Potency (HEK293) 1.3 µM | Potency (HaCat) 4.11 µM | Potency (KB-3-1) 2.31 µM | Potency (NIH3T3) 6.51 µM | Potency (C33A) 1.41 µM | Potency (CAOV3) 10 µM | Potency (CASKI) 12.6 µM | Potency (Es-2) 2.51 µM | Potency (HeLa) 10 µM | Potency (Hek293T) 6.31 µM | Potency (JEG-3) 7.94 µM
